Experimental data reported in PubChem BioAssay (NCI).
“And” between values parts separate entries of the source, which are not always exact repeats. Equal values may be shown once. Compounds without any hit were thinned out: in the full panel of roughly 83,000, 20% have a hit.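 Values shown are percent growth following 48 h exposure of cells in 96-well plates to a single concentration of compound; below 10 was considered active.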 The source made the active and inactive calls.

tested on: MDA-MB-468 breast; test: NCI-60 one-dose screen, 48 h (100 = growth as untreated, 0 = no growth, -100 = all killed); settings: 10 µM unless noted

Row | SMILES | growth
1 | CCOc1ccccc1C(=O)OCC(Cl)(Cl)Cl | 110% (inactive)
2 | CCCc1cc(O)c2c3c(c(=O)oc2c1)CN(C)CC3 | -3.7% (active)
3 | COc1ccc(N(CC(=O)NCCC[Te]c2ccccc2)C(=O)CNC(=O)OC(C)(C)C)cc1 | 92.6% (inactive)
4 | COc1cc(C=Nc2cc(Cl)cc(Cl)c2)ccc1N(CCCl)CCCl | 36.3% (inactive)
5 | O=CC1(c2ccccc2)CCN(Cc2ccccc2)CC1 | 103% (inactive)
6 | Nc1ccc(S(=O)(=O)F)cc1 | 107% (inactive)
7 | CC12CCC3C(CCC4Cc5[nH]c6ccccc6c5CC43C)C1CCC2O (configuration not stated) | 29.3% (inactive)
8 | O=C(CC1(O)C(=O)Nc2ccc(Cl)cc21)c1ccc(C(=O)NCC2CCC3(CC2)OOC2(CCCCC2)OO3)cc1 (configuration not stated) | 18% (inactive)
9 | C[N+]1(C)CCCC1c1cccnc1 (configuration not stated) | 101% (inactive)
10 | CC(C)(C)C(=O)OCOP(=O)(NCc1ccccc1)C1CCCN(O)C1=O (configuration not stated) | -0.478% (active)
11 | O=[P+](O)c1cccnc1 | 99.1% (inactive)
12 | CC(C)c1cccc(C(C)C)c1O | 101% (inactive) and 94.3% (inactive)
13 | N#CC(NC(=O)CCl)=C(Cl)Cl | -48.2% (active)
14 | CC(=O)Nc1ccc(C=C2C(=O)NC(=O)NC2=O)cc1 | 115% (inactive)
15 | CC(/C=N/N=C(N)N)=N/N=C(N)N | 93.9% (inactive)
16 | CCCCCCCCCCCCCCCC[N+](C)(C)Cc1ccccc1 | -27.3% (active) and -40.6% (active)
17 | C/C(Cc1ccc(Cl)cc1)=C(\c1ccc(OCCN2CCOCC2)cc1)c1ccc(OC(=O)Cc2ccccc2)cc1 | 88.7% (inactive)
